The list is not random: actives were taken first. Their share in the collection is about 0.28%.
Tb PFK inh-1: blocks T. brucei phosphofructokinase; O15648; T. brucei PFK, ADP-Glo luminescence; Potency, µM (series often up to 57.5 µM), without a hit: at the highest dose activity, negative = inhibition, most hits filed as inhibitors; hit rate 0.17% among 330,000;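 further: potency means the concentration at half of the fitted maximal effect; 0% = uninhibited 1x PFK enzyme wells and -100% = no-enzyme wells; nearly all actives have a fitted effect of over 60% in size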
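ADP-Glo luminescence quantified ADP after 45 min at room temperature, with 1.25 nM T. brucei PFK, 0.1 mM ATP and 0.5 mM fructose-6-phosphate in pH 8.0 TEA buffer. qHTS titrations up to 57 µM; curves classified by quality.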
USP2a inh: USP2a (human) protease inhibition; O75604; USP2 core, Ub-CHOP2 coupled fluorogenic reporter, 485/531; Potency, µM (series often up to 38.3 µM), for inactives: top-dose activity change, negative = inhibition, most hits filed as inhibitors; hit rate 0.01% among 330,000; AID 463254;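 further: potency means the concentration at half of the fitted maximal effect; plate controls were DMSO wells for no effect and full inhibition by NEM control for full effect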
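Deubiquitinase activity read as fluorescence (485/531 nm) after Ub-CHOP2 cleavage activates the enterokinase reporter on its substrate; USP2 core 10nM, Ub-CHOP2 and substrate 25nM each, 30min compound preincubation then 60min RT; data normalized to NEM, curves fitted.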
Pin1 inh: inhibitors of human Pin1 | Q13526 | Pin1 FP peptide displacement, HiFluor488, 10 min | Potency, µM (series often up to 115 µM), for inactives: at the top dose activity, negative = inhibition, actives largely listed as inhibitors | hit rate 0.009% among 390,000 | AID 504891; active means well fitted inhibition curve with a large enough effect in the polarisation, with a control signal flat, not every such curve was filed as active; inconclusive means small, poorly fitted or top-dose-only effect, or effect the other way, or a change in a side signal; inactive means no such curve, though single readings can be large or run the other way; the % refers to the polarisation; further: potency means the concentration at half of the fitted maximal effect; on the % scale 0 is the no-effect control and ±100 the full control effect
Target sequence (Q13526 whole entry, looked up): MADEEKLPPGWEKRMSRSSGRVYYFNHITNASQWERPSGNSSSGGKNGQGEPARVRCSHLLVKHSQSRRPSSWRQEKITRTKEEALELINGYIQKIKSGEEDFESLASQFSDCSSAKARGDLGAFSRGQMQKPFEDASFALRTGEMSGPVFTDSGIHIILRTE
PI4K2A inh: blocks human PI4K2A kinase activity; Q9BTU6; purified PI4K2A, ADP-Glo luminescence, 1 h; hits give low values; activity change, negative = inhibition, % at 76.9 µM; hit rate 0.13% among 420,000; in the data active means activity change below about -50%; inconclusive means mostly about -30% to -49%;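 further: -100% = wells without enzyme as full effect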
Target sequence (Q9BTU6 whole entry, looked up): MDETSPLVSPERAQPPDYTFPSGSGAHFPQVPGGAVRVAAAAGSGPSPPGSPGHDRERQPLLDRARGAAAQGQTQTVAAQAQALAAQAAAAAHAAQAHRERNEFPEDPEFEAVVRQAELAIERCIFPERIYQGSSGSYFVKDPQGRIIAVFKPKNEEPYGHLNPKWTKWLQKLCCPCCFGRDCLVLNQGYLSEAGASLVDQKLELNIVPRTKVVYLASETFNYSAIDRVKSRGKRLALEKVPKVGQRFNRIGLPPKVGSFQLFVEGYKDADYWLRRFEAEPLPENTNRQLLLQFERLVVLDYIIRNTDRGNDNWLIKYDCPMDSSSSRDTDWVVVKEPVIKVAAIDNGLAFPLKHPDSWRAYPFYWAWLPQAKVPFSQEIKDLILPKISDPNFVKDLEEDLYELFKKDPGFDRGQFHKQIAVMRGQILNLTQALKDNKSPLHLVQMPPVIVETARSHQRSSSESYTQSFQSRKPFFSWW
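Compounds are screened against recombinant PI4K2A using PI as substrate and ATP, the latter dispensed at 300 microM. Reactions run one hour at ambient temperature before ADP-Glo detection; full inhibition defined by wells lacking enzyme.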
Tb PGK inh: blocks T. brucei phosphoglycerate kinase. hit rate 0.043% among 380,000. P07378. AID 602233. Potency, µM (doses to about 57.5 µM), for inactives: top-dose activity change, negative = inhibition, most hits filed as inhibitors. PGK/GAPDH coupled, Kinase-Glo luminescence, 60 min; further: potency means the concentration at half of the fitted maximal effect; on the % scale 0 is the no-effect control and ±100 the full control effect; nearly all actives have a fitted effect of over 60% in size
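Recombinant glycosomal PGK reaction used 1,3-bisphosphoglycerate generated in-well by GAPDH (100nM final) in 100mM TEA pH 7.6, 5mM MgCl2, 0.01% Tween-20. After 60 minutes at room temperature, ATP was read by Kinase-Glo Plus luminescence end-point.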
Tb PFK KinaseGlo: Tb phosphofructokinase inhibition, orthogonal luminescence | shares compounds with Tb PFK inh-1 | Tb PFK enzyme, ATP depletion, Kinase-Glo Plus luminescence | Potency, µM (highest dose often 57.5 µM), without a hit: at the top dose inhibition | hit rate 47% among 1,100 | AID 504636; calls by dose curve; further: potency means the concentration at half of the fitted maximal effect; nearly all actives have a fitted effect of over 60% in size
Tb PFK inh-2: T. brucei PFK enzyme inhibition, hit validation; purified T. brucei PFK, ADP-Glo luminescence, 45 min; shares compounds with Tb PFK inh-1; Potency, µM (series often up to 57.5 µM), for the others: at the top dose activity change, negative = inhibition, hits mostly inhibitors; hit rate 41% among 1,100;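 further: potency means the concentration at half of the fitted maximal effect; plate controls were full PFK enzyme control for no effect and no enzyme control for full effect; nearly all actives have a fitted effect of over 60% in size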
The depositor's hits bear a star; i = inactive; ? = inconclusive; . = no result given; [ ] = another dose, or the depositor's remark. Unless noted, the call rests on the fitted dose curve; in most records, active means well fitted curve in the direction sought with a large enough effect; inconclusive means small, poorly fitted or top-dose-only effect, or another doubt; inactive means no such curve, though single readings can be large; an effect the other way counts as inactive or inconclusive.

SMILES	Tb PFK inh-1	USP2a inh	Pin1 inh	PI4K2A inh	Tb PGK inh	Tb PFK KinaseGlo	Tb PFK inh-2
COc1ccc(NC(=O)CNc2cccc(C#N)c2)cc1Cl	?	2%	-7%	7	0%	?	?
O=S1(=O)CCN(Cc2ccc(Cl)c(Cl)c2)CC1	-2%	-1%	-1%	3	4%	.	.
Cc1cc2c(s1)c1cnn(Cc3ccc(Cl)cc3)c(=O)c1n2C	.	.	42%	.	.	.	.
CC(=O)N1CCc2cc(S(=O)(=O)Nc3ccc(C)c(C)c3)ccc21	.	.	-5%	.	.	.	.
COc1ccc2o/c(=N/NC(=O)c3cccs3)c(C(N)=O)cc2c1	?	2%	?	-8	-11%	-31%	?
O=[S+]([O-])(c1ccc2nsnc2c1)N1CCN([S+](=O)([O-])c2c(F)cccc2F)CC1	.	.	-1%	.	.	.	.
CCOc1cc(/C=C\[N+](=O)[O-])ccc1OCC(=O)Nc1ccccc1C	?	-2%	2%	-1	8%	-29%	?
Cc1ccc(F)cc1CNC(=O)c1cc(COc2ccc3ncccc3c2)on1	4%	2%	34%	-3	-6%	.	.
Clc1nssc1=Nc1nncs1	4.3µM*	-1%	0%	-28	-3%	12µM*	9.5µM*
Cc1ccc(C(=O)O)cc1NC(=S)NC(=O)Cc1ccccc1	?	0%	-12%	-2	-8%	-27%	?
N#Cc1nc(Nc2ccc(-c3ccccc3)cc2)nc(NC2CCCC2)n1	.	.	20%	.	.	.	.
O=C(NOCC1CC1)c1ccc(F)c(F)c1Nc1ccc(I)cc1Cl	.	.	.	1	.	.	.
O=C(O)C1CCCCC1C(=O)Nc1cccc(Br)c1 (stereo unspecified)	17µM*	4%	-10%	-11	?	12µM*	27µM*
Cc1ccc(CNc2ncnc3ccc(-c4ccc5c(c4)OCO5)cc23)o1	.	.	24%	.	.	.	.
O[C@@H](COc1cccc2ncccc12)CN1CCN(C2c3ccccc3[C@@H]3[C@H](c4ccccc42)C3(F)F)CC1 (stereo partly specified)	.	.	.	-7	.	.	.
Cc1ccc(NC(=O)C(=O)NNC(=O)c2cccs2)cc1	?	-2%	-23%	1	1%	-22%	?
O=C(COc1ccccc1[N+](=O)[O-])Nc1cccc(S(=O)(=O)NC2=NCCCCC2)c1	?	-1%	-17%	-1	-14%	?	?
CS(=O)(=O)Nc1ccccc1C(=O)OCC(=O)N1CCC(c2ccccc2)=N1	?	-1%	29%	-5	i	?	?
O=C(Cc1sc(-c2ccccc2)nc1-c1ccccc1)Nc1ccccc1	0%	3%	3%	2	i	.	.
O=C(O)c1ccc(Cl)c(N2C(=O)Nc3ccccc3N2O)c1	-5%	0%	1%	0	1%	.	.
Cc1ccc(S(=O)(=O)N2CCN(c3nc(C#N)nc4ccccc34)CC2)cc1	.	.	40%	.	.	.	.
CN1C(=O)Cc2cc([S+](=O)([O-])N3CCN([S+](=O)([O-])c4c(F)cccc4F)CC3)ccc21	.	.	-1%	.	.	.	.
CC(=O)c1c(C)nc(-c2ccc(Cl)cc2)nc1N	?	2%	1%	-1	1%	?	?
Clc1ccc(CN2C3=NCCCN3c3ccccc32)cc1Cl	13µM*	0%	?	-5	?	7.6µM*	13µM*
O=C(O)c1cccc(-n2cccc2/C=C2\NC(=O)N(Cc3ccc(F)cc3)C2=O)c1	-5%	-1%	0%	-1	-26%	.	.
SMILES	Tb PFK inh-1	USP2a inh	Pin1 inh	PI4K2A inh	Tb PGK inh	Tb PFK KinaseGlo	Tb PFK inh-2
COC(=O)c1ccc2c(c1)C(C)(C)C(/C=C/c1ccccc1O)=[N+]2C	13µM*	-5%	?	-21	-4%	-4%	?
O=c1ccsn1Cc1ccccc1	11µM*	2%	4%	-2	-2%	16%	11µM*
O=C(Nc1cccc(S(=O)(=O)Nc2ccccc2F)c1)c1ccc2ccccc2n1	-29%	-3%	7%	-16	-11%	.	.
O=C(COC(=O)c1ccc(Cl)c(S(=O)(=O)N2CCOCC2)c1)Nc1ccc2[nH]c(=O)[nH]c2c1	?	-1%	?	7	1%	?	?
O=C(CCNC(=O)Cn1ccc2ccccc2c1=O)NCCN1CCN(c2cccc(Cl)c2)CC1	-3%	0%	1%	-2	-8%	.	.
O=C(Nc1ccc(Cl)c(Cl)c1)c1ccccc1	?	1%	2%	4	-8%	.	.
O=C(Cc1ccc(Cl)cc1)OCC(=O)c1ccc[nH]1	0%	2%	-4%	0	3%	.	.
O=[S+]([O-])(c1ccc2c(c1)OCCO2)N1CCN([S+](=O)([O-])c2ccc(F)cc2Cl)CC1	.	.	1%	.	.	.	.
O=C(NCCc1ccc(F)cc1)C(=O)NCC1CCCN1S(=O)(=O)c1ccccc1 (stereo unspecified)	-7%	-1%	2%	-3	8%	.	.
COc1ccc(/C=N/NC(=O)Cc2ccc(Cl)cc2)cc1OC	?	-2%	-2%	-9	-9%	?	?
O=C(NNc1nc2ccccc2s1)c1ccc(F)cc1	-6%	0%	6%	3	-9%	.	.
O=C1CCCC2=C1C1(CCSC1)N=C(Nc1nc3ccccc3o1)N2 (stereo unspecified)	.	.	1%	.	.	.	.
COc1cccc(C2C(C#N)=C(NC(=O)NCc3ccccc3)Oc3ccc4ccccc4c32)c1 (stereo unspecified)	.	.	17%	.	.	.	.
CC(OC(=O)c1ccc2ccccc2c1)C(=O)N(C)Cc1ccccc1 (stereo unspecified)	-1%	3%	?	5	3%	.	.
NNC(=O)CNc1cccc(Cl)c1	12µM*	10%	3%	9	-2%	24µM*	27µM*
O=C1OC(Nc2ccc(F)cc2F)c2ccccc21 (stereo unspecified)	-1%	4%	6%	-8	-6%	.	.
Nc1nc2ccccc2n1Cc1ccc(Cl)c(Cl)c1	?	-5%	6%	6	11%	13µM*	?
O=C(NCc1ccc(F)cc1)C(=O)NCC1CCCN1S(=O)(=O)c1ccccc1 (stereo unspecified)	?	-1%	-5%	2	-6%	24µM*	?
NC(=O)c1c(-c2cccs2)csc1N	?	2%	-4%	-14	1%	-30%	?
O=C(OCc1ccc(Cl)c(Cl)c1)c1cnccn1	?	6%	1%	2	i	24µM*	27µM*
